The full list was thinned out, with hits kept by preference.
RmlC RmlD mix: RmlC/RmlD inhibition, mixture screen. RmlC/RmlD coupled enzyme inhibition, 384-well mixture HTS. inhibition, % at 5.5 µM. hit rate 0.39% among 110,000; in the data active means inhibition above about 30%, passing the limit was not always enough; inconclusive means no clear call, values can overlap the other calls
HIV RNase H inh-1: blocks HIV-1 RNase H cleavage of RNA/DNA duplex | P04585 | RT-RNase H RNA/DNA duplex cleavage, fluorescence | inhibition, % at 10 µM | hit rate 1.9% among 65,000 | AID 565; in the data active means inhibition above about 50%
HIV RNase H inh-2: confirmation of HIV-1 reverse transcriptase RNase H inhibitors; shares compounds with HIV RNase H inh-1; Recombinant RT RNase H, fluorescent RNA/DNA duplex cleavage; inhibition, % at 10 µM; hit rate 39% among 1,000; in the data active means inhibition above about 48%; inconclusive means no clear call, values can overlap the other calls
RmlCD fluor art: RmlC/RmlD fluorescence artifact, counter-screen. shares compounds with RmlC RmlD mix. RmlC/RmlD assay fluorescence artifact counter-screen. calls only. hit rate 96% among 360; call rule not given here;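 further: compound alone with no enzyme and no substrates present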
* hit, by the source's call; u = inconclusive; x = no result shown; + = active, no number.

SMILES	RmlC RmlD mix	HIV RNase H inh-1	others
CCOC(=O)c1c(-c2cccs2)csc1NC(=O)CC(C)C	-19	x
FC(F)(F)c1cc(-c2ccco2)nc(NCc2cccnc2)n1	x	-29
Oc1ccc(C=Nc2ccc3ncccc3c2)c(O)c1	12	53*	HIV RNase H inh-2=43
CCOC(=O)c1c(C)nc2sc(C(N)=O)c(N)c2c1-c1ccc(OC)cc1	-2	x
COC(=O)c1ccccc1NC(=O)c1sc(N)nc1C	7	-40
Cc1nn(-c2nc(-c3ccco3)cc(C(F)(F)F)n2)c(C)c1Br	-15	x
COCCCn1c2nc3ccccc3nc2c2c(=O)n(Cc3ccccc3Cl)cnc21	75*	16
O=C(O)C(Cc1ccccc1)N1C(=O)c2ccccc2C1=O (configuration not stated)	-10	x
CCCn1c(=N)c(C(=O)NCC2CCCO2)cc2c(=O)n3cccc(C)c3nc21 (configuration not stated)	87*	-18	RmlCD fluor art=+
COCCCNC(=O)c1ccc2nc3ccccc3c(=O)n2c1	34*	-5	RmlCD fluor art=+
CCOC(=O)c1c(C)n(C)c2cc(Br)c(C)cc12	-9	x
CC(=O)Nc1nc2n(n1)C(c1ccccc1)C=C(c1ccccc1)N2 (configuration not stated)	6	-5
Cc1cc2oc3c(c(=O)c2cc1C)C(c1cccc(Br)c1)N(Cc1ccco1)C3=O (configuration not stated)	8	5
CCOC(=O)C1C(=O)NC(SCC(N)=O)=C(C#N)C1c1ccccc1OCC (configuration not stated)	-10	66*	HIV RNase H inh-2=-1
O=C(NCCCn1ccnc1)C(Cc1ccccc1)N1C(=O)c2ccccc2C1=O (configuration not stated)	-1	55*	HIV RNase H inh-2=35
Cc1cc(NC(=O)CSc2nnc(-c3ccncc3)n2N)ccc1Br	-4	52*	HIV RNase H inh-2=5
Cc1ccccc1N1C(=O)c2sc3nc4c(c(=O)n3c2C1=O)CCC4	-3	88*	HIV RNase H inh-2=80*
Cc1c(O)c(CN2CCCCC2)cc2c3c(c(=O)oc12)CCC3	91*	4	RmlCD fluor art=+
CN(C(=O)c1cccc(C#N)c1)c1nnc(C2CCOC2)s1 (configuration not stated)	-7	-8
Cc1[nH]c(=O)[nH]c(=O)c1S(=O)(=O)N1c2ccc(F)cc2CCC1C (configuration not stated)	-7	-2
COc1cccc(C2=NOC(C(=O)Nc3cc(OC)c(OC)c(OC)c3)C2)c1 (configuration not stated)	10	-14
Cc1ccc(C)c2[nH]c(=O)c(C(c3nnnn3Cc3ccco3)N3CCc4ccccc4C3)cc12 (configuration not stated)	-4	42
COC(=O)CSc1nnc(-c2ccc(S(=O)(=O)N3CCC(C)CC3)cc2)o1	24	0
CCCc1[nH][nH]c(=O)c1C(c1ccccc1)C(C#N)C#N (configuration not stated)	7	-71
CCOc1ccc(OCC(=O)Nc2ccc(S(=O)(=O)Nc3cc(C)nc(C)n3)cc2)cc1	7	52*
SMILES	RmlC RmlD mix	HIV RNase H inh-1	others
CCCCN(C)CCCNC(=O)c1cccc(N2CCCC2=O)c1	20	-24
COc1ccc(NC(=O)CSc2ccc3c4c(cccc24)C(=O)c2ccccc2-3)cc1	5	x
S=C(N=Nc1ccccc1)NNc1ccccc1	0	69*	HIV RNase H inh-2=32
O=C(Nc1nc(NC(=O)c2ccco2)n(-c2ccccc2)n1)c1ccccc1	138*	53*	HIV RNase H inh-2=29;RmlCD fluor art=+
CC1(C(=O)NC(=S)N(CCC#N)c2ccccc2)CC1(Cl)Cl (configuration not stated)	-7	x
COCC(=O)N(C)c1nnc(-c2ccccn2)s1	111*	18	RmlCD fluor art=+
CNC(=O)[C@@H]1C[C@H]1[C@@H](NC(=O)CNC(=O)OCc1ccccc1)c1ccccc1	-8	x
S=C(c1ccc(-c2cc(Cl)ccc2Cl)o1)N1CCOCC1	-22	-39
CCN1CCN(c2nc3ccccc3s2)CC1	67	x
Cc1cc(OC(=O)c2ccco2)c2c3c(c(=O)oc2c1)CCCC3	-9	x
CCOC(=O)c1c2c(c(=S)n(-c3ccccc3)c1N)CCC2	19	9
O=C(NCCCCC(NC(=O)C1CCCCC1)C(=O)O)c1ccccc1 (configuration not stated)	-1	6
COCCn1c(-c2ccc(-c3ccccc3Cl)o2)nc2c1c(=O)[nH]c(=O)n2CC(C)C	144*	73*	HIV RNase H inh-2=73*;RmlCD fluor art=+
COc1ccc(Cn2nnnc2C(c2ccccc2OC)N2CCC(C(N)=O)CC2)cc1 (configuration not stated)	-2	0
Cc1cc(O)c(Oc2cc(C)cc(O)c2O)c(O)c1	0	x
CCn1c(SCC(=O)Nc2nccs2)nnc1-c1cc2cccc(OC)c2o1	14	2
CN(C(=O)c1ccno1)c1nnc(-c2ccccn2)s1	+	-11	RmlCD fluor art=+
O=c1c2ccccc2nc(N2CCCC2)n1-c1ccccc1	13	x
CCOC(=O)c1c(NC(=O)c2ccco2)sc2c1CCCCC2	-4	-46
COC(=O)CN1C(=O)C(O)(CC(=O)c2ccc(C)cc2)c2ccccc21 (configuration not stated)	-19	54*	HIV RNase H inh-2=-1
CCOc1ccc(N(CC(=O)Nc2ccc(OC)cc2)S(=O)(=O)c2c(C)noc2C)cc1	-13	-6
CCOc1cc(C#N)c(NC(=O)c2cccnc2Cl)cc1OCC	1	x
N#Cc1c(N)oc(-c2ccco2)c1-c1ccco1	-33	-45
O=C(CCCn1c(SCC(=O)NC2CCCCC2)nc2ccccc2c1=O)NCC1CCCO1 (configuration not stated)	11	-3
CCSc1nc2c(c(=O)[nH]c(=O)n2C)n1Cc1ccc(Cl)cc1	-4	-3
SMILES	RmlC RmlD mix	HIV RNase H inh-1	others
O=C(CCCCCCCC(=O)NCC1CCCO1)NCC1CCCO1 (configuration not stated)	-205	x
CC(=O)c1ccc(C#CC(C)(C)O)s1	4	-10
CC[C@@]1(O)C(=O)OCc2c1cc1n(c2=O)Cc2cc3c(CN(C)C)c(O)ccc3nc2-1	38*	x	RmlCD fluor art=+
O=C(CSc1nnnn1-c1ccccc1)N1CCCc2ccccc21	-16	x
CCc1c(C)c2cc(Cl)c(O)c(CN(C)C)c2oc1=O	82*	1	RmlCD fluor art=+
CC(C)OC(=O)N(C)c1ccc(C(O)(C(F)(F)F)C(F)(F)F)cc1	-10	x
COc1ccc2nc(C)[nH]c(=O)c2c1	7	-1
CC1CN(C(=S)NC(=O)c2cccc([N+](=O)[O-])c2)CC(C)O1 (configuration not stated)	20	x
O=C(NCc1ccco1)c1ccc2nc3sc4c(c3c(=O)n2c1)CCCC4	46*	18	RmlCD fluor art=+
COc1ccc(-c2noc(CCC(=O)N3CCN(c4cccc(C(F)(F)F)c4)CC3)n2)cc1	0	0
Cn1c(CNC(=O)Nc2ccccc2)nnc1SCc1ccccc1	1	0
CC(C)C[C@H]1C(=O)N2CCCC2[C@]2(O)O[C@](NC(=O)[C@@H]3C=C4c5cccc6[nH]cc(c56)CC4N(C)C3)(C(C)C)C(=O)N12 (some centres not stated)	-3	x
NC(=O)C(CC(=O)O)NC(=O)[C@@H]1CCOc2c(I)cc([N+](=O)[O-])cc2C(=O)N[C@@H](CO)C(=O)N[C@@H](Cc2ccc(O)cc2)C(=O)N1 (some centres not stated)	-16	x
